Shown are actives, neighbours in structure and some others; about 6.5% of the full set was active somewhere.
DPM-DC inhibit: S. pneumoniae DPM-DC inhibitors, primary screen, biochemical, PK/LDH-coupled NADH fluorescence; diphosphomevalonate decarboxylase (Streptococcus pneumoniae D39); calls only at 10 µM; 65,000 tested, 0.49% active; purified DPM-DC;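 active = the 320 compounds with the highest percent inhibition in the single-dose primary screen, excluding strongly autofluorescent ones, cut at about 32% in these data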;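 also: kinetic rate of NADH fluorescence loss reporting ADP formed by the decarboxylase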
Fluor 339 460: intrinsic fluorescence of library compounds, ex339/em460 – biochemical, MLSMR library, data from DPM-DC assay, artefact control, profiling panel. compound autofluorescence, ex339/em460 nm, NADH buffer; active compounds read high; 1 = no-compound wells, NADH background. fluorescence fold increase at 10 µM. 65,000 tested, 5.5% active. AID 709, 2007;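 active = at 10 µM, mean starting fluorescence two-fold or more over control wells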;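 also: signal is the first read of a kinetic run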
NADH coupling: inhibitors of PK/LDH coupling enzymes, profiling panel, artefact control, biochemical, MLSMR library; 65,000 tested, 0.02% active; IC50, µM (titrated, usually from 10 µM); coupled PK/LDH NADH assays, four targets;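 active = single-dose screening hits from any of four coupled enzyme assays that gave an IC50 when retested across doses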;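 also: the DPM-DC format reads NADH fluorescence rather than 340 nm absorbance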
Abs 340nm: compound light absorbance at 340 nm, profiling panel, artefact control, biochemical, MLSMR library, data from PS, PMK, MK assays; 65,000 tested, under 10 active; fold change at 10 µM; compound absorbance at 340 nm, fold over control;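 active = at 10 µM dose, initial 340 nm absorbance at least 2 fold that of control wells; inactive = change under 2 fold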;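 also: initial absorbance extrapolated from kinetic A340 decline of NADH oxidation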
Spn PMK inh: S. pneumoniae PMK inhibitors, primary screen, biochemical, mevalonate pathway, pilot trial included; phosphomevalonate kinase (Streptococcus pneumoniae D39); purified PMK, PK/LDH-coupled NADH absorbance 340 nm; inhibition, % at 10 µM; 65,000 tested, 0.49% active; AID 539, 2006;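 active = top-ranked compounds by inhibition in the single 10 µM screen, taking a fixed number of the strongest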
MK inhibit: S. pneumoniae MK inhibitors, primary screen, biochemical, PK/LDH-coupled NADH absorbance; purified MK, PK/LDH-coupled NADH absorbance 340 nm; AID 555, 2006; 65,000 tested, 0.48% active; inhibition, % at 10 µM; mevalonate kinase [Streptococcus pneumoniae D39];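 active = ranked among the strongest by inhibition in the single 10 µM screen, a fixed top-ranked set picked for dose follow-up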
Numbers stand for hits; n = inactive; x = not tested or not shown; + = active, no number; ! = not confirmed by another sample.

SMILES	DPM-DC inhibit	Fluor 339 460	NADH coupling	Abs 340nm	Spn PMK inh	MK inhibit
Cn1c(C(=O)N2CCCC2)cc2c(=O)n(C)c3ccccc3c21	n	n	n	n	n	n
CCOC(=O)C1=C(C)NC(=O)NC1c1c(OCC(=O)N2CCCCC2)ccc2ccccc12 (stereo not given)	n	n	n	n	n	n
COc1ccccc1CN(Cc1nc2ccccc2c(=O)[nH]1)C(=O)Nc1ccccc1	n	n	n	n	n	n
COCCCNc1ncnc2nc[nH]c12	n	n	n	n	n	n
N#CC(c1nc2ccccc2nc1N1CCCC1)S(=O)(=O)c1ccccc1 (stereo not given)	x	2.3	n	n	n	n
CSc1c(C#N)c(N)c(C#N)c2c1COC(C)(C)C2	x	2.07	n	n	n	n
Cc1cc2n(n1)C(c1ccc(O)cc1)Nc1ccccc1-2 (stereo not given)	n	2.9	n	n	n	n
CCOc1cccc(C(=O)Nc2cccc(-c3nnc(-c4ccccc4)o3)c2)c1	n	n	n	n	n	n
COc1ccc(-c2nnc3sc(-c4c(OC)cccc4OC)nn23)cc1	n	n	n	n	n	n
CC(C)C(NS(=O)(=O)c1cccs1)C(=O)N1CCc2ccccc2C1 (stereo not given)	n	n	n	n	n	n
CCOc1ccc(C(=O)O)cc1OC	+	n	n	n	n	n
CCOC(=O)c1sc2nc(CC(=O)OC)nc(NCc3ccco3)c2c1C	n	n	n	n	n	n
CCCn1cnc2c(c1=O)c1nc3ccccc3nc1n2CCC1=CCCCC1	n	2.3	n	n	n	n
O=C(O)c1cnn2c(C(F)(F)F)cc(-c3ccco3)nc12	n	n	n	n	n	n
NC(=O)C1(N2CCCCC2)CCN(C(=O)c2cccn3c(=O)c4cc(Cl)ccc4nc23)CC1	x	4.9	n	n	n	n
CCOc1ccc2nc(C)cc(C(=O)O)c2c1	x	3.8	n	n	n	n
CC1(C)CC(=O)C2=C(C1)N(CCN1CCOCC1)C1=C(C(=O)CC(C)(C)C1)C2c1ccc(Cl)cc1	x	5	n	n	n	n
CCN(CC)S(=O)(=O)c1cccc(C(=O)Nc2nc3cc4c(cc3s2)OCCO4)c1	x	2.1	n	n	n	n
O=C(OCn1nnc2ccccc2c1=O)c1cc2ccccc2o1	n	n	n	n	n	n
Cc1csc(NC(=O)c2sc3nc(-c4cccs4)ccc3c2N)n1	x	2.4	n	n	n	n
COc1cccc(C(=O)Nc2ccc(-c3nc4ccccc4o3)c(O)c2)c1	x	2.1	n	n	n	n
Cn1cnc2cc(NS(=O)(=O)c3ccc(Br)cc3)ccc21	n	n	n	n	n	n
Cc1ccc2[nH]c(C(=O)O)c(NC(=O)CN3CCN(c4cccc(C)c4C)CC3)c2c1	n	n	n	n	n	n
O=c1nc2scc(-c3ccccc3)n2c2ccccc12	n	n	n	n	n	n
CCCCOC(=O)c1cc(=O)[nH]c2ccccc12	n	2.1!	n	n	n	n
SMILES	DPM-DC inhibit	Fluor 339 460	NADH coupling	Abs 340nm	Spn PMK inh	MK inhibit
Cc1nnc(Oc2ccccc2F)c2ccccc12	n	n	n	n	n	n
CCOc1ccc(-c2nc(C#N)c(NCC(C)C)o2)cc1	x	2.4	n	n	n	n
COc1cc(OC)cc(-c2cc3nc4c(c(N5CCN(c6cnccn6)CC5)n3n2)CCCC4)c1	n	2.8	n	n	n	n
COc1ccc(CNc2oc(-c3ccccc3)nc2C#N)cc1	x	n	n	n	n	n
COc1ccc2nc(-c3ccccc3)[nH]c2c1	x	2.3	n	n	n	n
CCOC(=O)CC(=O)CSc1ccc2nnc(-c3ccc(C)cc3)n2n1	+	n	n	n	n	n
O=C(CSc1ccc2nnc(-c3cccc(F)c3)n2n1)NCC1CCCO1 (stereo not given)	n	2.1	n	n	n	n
Cc1ccc2nc(CCc3nc4ccc(C)cc4o3)oc2c1	n	n	n	n	n	x
O=C(NC1CC1)c1ccc2c(c1)ncn2C1CCCC1	n	n	n	n	28	n
Cn1c(=O)c2c(nc(N3CCOCC3)n2C)n(C)c1=O	n	n	n	n	26	n
CC1(C)Cc2c(C#N)c(NCc3ccco3)nc(-c3ccco3)c2CO1	x	2.2	n	n	n	n
Cc1cccn2c(=O)c3cc(C(=O)NCc4cccnc4)c(=N)n(C)c3nc12	n	n	n	n	n	n
Cc1nc(NC(=O)c2ccco2)sc1C(=O)Nc1ccc(Br)cc1	n	n	n	n	25	n
CCOC(=O)c1cccc(NC(=O)CN2C(=O)C3C4C=CC(C4)C3C2=O)c1 (stereo not given)	n	n	n	n	n	n
CCOC(=O)CC(=O)CSc1ncnc2c1oc1ccccc12	n	n	n	n	n	n
COc1ccc(-c2cc(C(F)(F)F)nc(SCC(=O)N3CC(C)OC(C)C3)n2)cc1OC (stereo not given)	x	3.5	n	n	n	n
COc1ccc(-c2ccc(-c3nnc(-c4cc(OC)ccc4OC)o3)cc2)cc1	x	3.7	n	n	n	n
N#CCCn1c2ccccc2c2nc3ccccc3nc21	n	n	n	n	n	n
CCOC(=O)c1[nH]c2ccc(OC)cc2c1NC(=O)CCN1CCc2ccccc2C1	x	2.3	n	n	n	n
CC(=O)Nc1ccc(NC(=O)c2cc(C)nn2-c2ccccc2)cc1	n	n	n	n	n	n
Cc1ccc(-c2nnc(-c3ccc(Br)cc3)o2)o1	x	3.4	n	n	n	n
COc1ccc(Cl)c(N2CCN(CCCNC(=O)Nc3ccc(C)cc3)CC2)c1	n	n	n	n	n	n
Cc1cc(=O)oc2ccc(OCC(=O)N3CCC(C)CC3)cc12	+	n	n	n	n	n
CCc1c(C)nc2cc(-c3cc(OC)cc(OC)c3)nn2c1N1CCCC1	n	n	n	n	n	n
CCOC(=O)N1CCN(c2ncnc3c2oc2nc(CC(C)C)c4c(c23)CCC4)CC1	n	n	n	n	n	n
C=CCNc1oc(-c2ccc(OC)cc2)nc1C#N	x	3.7	n	n	n	n
CC(Oc1ccccc1)C(=O)Nc1ccc(S(=O)(=O)NCC2CCCO2)cc1 (stereo not given)	n	n	n	n	n	n
C=CCn1c(=N)c(C(=O)NCCCOC)cc2c(=O)n3ccccc3nc21	x	3.7	n	n	n	n
